ELG1 genotox: induces genotoxicity in HEK293T cells with luciferase-tagged ELG1; HEK293T ELG1-luciferase reporter, luminescence, 16 h; 1.3% of 330,000 active; Potency, µM (highest dose often 46 µM), actives largely listed as activators; AID 504466; further: nearly all actives have a fitted effect of over 60% in size
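Genotoxic stress is detected as increased luminescence from luciferase-tagged ELG1 in HEK293T cells, measured with ONE-Glo after a 16 hr treatment at 37 °C.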
FLuc modulator: inhibits or activates purified firefly luciferase, miR-21 counter-screen | AID 588342 | P08659 | 6.9% of 360,000 active | Potency, µM (doses to about 57.5 µM), hits mostly inhibitors | purified FLuc, Km substrates, luminescence inhibition; further: nearly all actives have a fitted effect of over 55% in size
Target sequence (P08659 whole entry, looked up): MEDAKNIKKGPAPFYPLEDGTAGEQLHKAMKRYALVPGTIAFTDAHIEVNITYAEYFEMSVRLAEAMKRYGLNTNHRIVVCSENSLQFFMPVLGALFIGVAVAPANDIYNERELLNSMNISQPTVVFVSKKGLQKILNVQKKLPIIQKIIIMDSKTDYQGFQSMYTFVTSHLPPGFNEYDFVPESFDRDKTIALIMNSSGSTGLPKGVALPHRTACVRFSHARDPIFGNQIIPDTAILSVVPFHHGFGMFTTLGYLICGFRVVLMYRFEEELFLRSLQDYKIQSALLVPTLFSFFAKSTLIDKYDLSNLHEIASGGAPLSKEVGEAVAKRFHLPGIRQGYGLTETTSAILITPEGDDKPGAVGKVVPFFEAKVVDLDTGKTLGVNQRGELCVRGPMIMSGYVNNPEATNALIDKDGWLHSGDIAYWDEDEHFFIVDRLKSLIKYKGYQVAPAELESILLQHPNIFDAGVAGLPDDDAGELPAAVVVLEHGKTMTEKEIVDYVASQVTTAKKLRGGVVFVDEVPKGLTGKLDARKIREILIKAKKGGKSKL
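Purified P. pyralis luciferase (10nM final) with 10uM D-luciferin and 10uM ATP (Km levels) in 50mM Tris acetate pH 7.5, 10mM Mg acetate, 0.01% Tween-20, 0.05% BSA; qHTS 6-point titration, ~60 µM downward; luminescence read.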
KinaseGlo FLuc: Kinase-Glo luciferase inhibition (counter-screen) | Q27757 | Kinase-Glo luciferase, ATP luminescence, 8 min | Potency, µM (series often up to 38.3 µM), actives largely listed as inhibitors | 0.28% of 200,000 active | AID 1379; further: nearly all actives have a fitted effect of over 60% in size
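Compounds were added to a substrate mix at pH 7.2 (50 mM imidazole, 10 uM ATP, within the enzyme's linear range), followed by Kinase-Glo detection reagent; luminescence was measured after 8 minutes at ambient temperature.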
NPC1 promoter act: activators of NPC1 promoter. Potency, µM (doses to about 9.22 µM), actives largely listed as activators. Huh7 NPC1 promoter luciferase reporter, 24 h. AID 485313. 2.4% of 320,000 active; further: nearly all actives have a fitted effect of over 60% in size
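Luciferase expression driven by the NPC1 promoter was measured in stably transfected Huh7 cells after a 24 h compound incubation, using a luciferase reagent and a luminescence read.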
Rab9 promoter act: Rab9 promoter activation; Huh7 Rab9 promoter-luciferase reporter, luminescence, 24 h; AID 485297; 2.8% of 320,000 active; Potency, µM (top dose mostly 9.22 µM), hits mostly activators; further: nearly all actives have a fitted effect of over 60% in size
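Luminescence from Amplite-detected luciferase (10 minutes, ambient) reports Rab9 promoter activation. Before that, stable Rab9-luciferase Huh7 cells (1500/well, reduced-serum OP-MEM I plus 10% FBS) were exposed to compound for 24 hours at 37C.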
SMN2 splice up: SMN2 splice variant enhancement; HEK293 SMN2-luciferase splicing reporter, luminescence, 30-36 h; Potency, µM (top dose mostly 46.1 µM), hits mostly activators; 2.8% of 210,000 active; AID 1458; further: nearly all actives have a fitted effect of over 55% in size
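HEK293 cells carry an SMN2 […]–luciferase reporter in which exon 7 inclusion puts luciferase in frame. Cells were plated 10-12 h before compound addition, then incubated 30-36 h at 37C. ONE-Glo luminescence was read; sodium butyrate at 4.5 mM final served as control.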
A number is an active result; 0 = inactive; ? = inconclusive; - = not tested or not shown; [ ] = remark or other dose. Shown are actives, neighbours in structure and some others; about 7.3% of the full set was active somewhere. The call rests on the fitted dose curve; in most records, active means well fitted curve in the direction sought with a large enough effect; inconclusive means small, poorly fitted or top-dose-only effect, or another doubt; inactive means no such curve, though single readings can be large; an effect the other way counts as inactive or inconclusive.

SMILES | ELG1 genotox | FLuc modulator | KinaseGlo FLuc | NPC1 promoter act | Rab9 promoter act | SMN2 splice up
COc1cc(/C=N/O)ccc1OCc1ccccc1Cl | 16µM | 6.7µM | 0 | 3.2µM | 1.6µM | 11µM
N#Cc1ccccc1COc1ccc(/C=C/C(=O)O)cc1 | 0 | 2.39µM | 0 | 0 | 0 | 0
COc1cc(/C=C2/C(=N)N3C(=NC2=O)SN=C3S(C)(=O)=O)ccc1OC(=O)c1ccco1 | 0[9.26 µM] | 11µM | - | 0 | 0 | -
COc1ccc(OC)c(CNC(=O)c2ccc3c(c2)c(C)c(C)n3Cc2ccc(Cl)cc2)c1 | - | 0 | - | - | - | -
Cc1ccc(-c2nc(CS(=O)(=O)CC(=O)Nc3ccc(Br)cc3F)c(C)o2)cc1 | - | 0 | - | - | - | 0
O=C(Nc1nccs1)c1cn2ccccc2n1 | ? | 1.3µM | - | 0.32µM | 0.11µM | -
O=[N+]([O-])c1cccc(CSc2nnc3ccccn23)c1 | 0 | 0 | 0 | 0 | 0 | 0
CCOc1ccc2nc(N(Cc3cccnc3)C(C)=O)sc2c1 | - | 0 | - | - | - | -
CCOC(=O)c1cc(OC(=O)c2ccc(OC)c(OC)c2)n(-c2ccccc2)n1 | - | 0 | - | - | - | 0
C=CCOc1ccc(/C=C2\SC(=S)N(C(C(=O)O)c3ccccc3)C2=O)cc1 (stereo unspecified) | 0 | 21µM | - | 0 | 0 | -
NC(=O)Cn1c(=O)n(CCCCCC(=O)NCc2ccccc2Cl)c(=O)c2sccc21 | - | 0 | - | - | - | 0
COc1c(Cl)cc(C(=O)Nc2ccccc2C(=O)O)cc1Cl | 0 | 17µM | 0 | 0 | 0 | 0
Cc1nc(N2CCCC2)ncc1C(=O)Nc1ccc(F)cc1F | - | 0 | - | - | - | -
Oc1ccc(N=C/C=C/c2cccc(Br)c2)cc1-c1nc2ccccc2s1 | ? | 6.01µM | 0 | ? | ? | 0
Cc1ccc(/C=N/c2sc3c(c2C(N)=O)CCCC3)o1 | 0 | 11µM | 0 | ? | 4µM | ?
CCCOc1ccc(CNC(=O)Cc2cccs2)cc1 | ? | 19µM | - | ? | ? | -
COCCNc1ccc2cc(S(=O)(=O)N3CCCCC3)ccc2n1 | - | 0 | - | - | - | -
c1ccc2c(Oc3ccc4c(c3)OCO4)nncc2c1 | ? | 6.01µM | 0 | 1.26µM | 0.631µM | 10µM
O=C(/C=C/c1ccc(OC(F)F)cc1)Nc1cccc(S(=O)(=O)NC2=NCCCCC2)c1 | 0 | 1.3µM | - | 0 | 0 | -
Cc1cc(F)ccc1NC(=O)c1csc2c1CCC(C)C2 (stereo unspecified) | - | ? | - | - | - | 6.3µM
CCCCCNC(=O)C1CCC(Cn2c(=O)c3sccc3n(CC)c2=O)CC1 (stereo unspecified) | - | 0 | - | - | - | -
O=C(CSCc1cccc(F)c1)N1CCN(c2ccccc2)CC1 | 13µM | 13.5µM | 0 | 3.16µM | ? | 12.6µM

Source: PubChem (National Center for Advancing Translational Sciences (NCATS))
